Measured values from PubChem BioAssay (NCI).
This is part of a sample that, as a whole, favours compounds with a hit. Of some 83,000 tested, about 20% had one in any assay.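 Treatment: one concentration, 48 hours, 96-well format. Scoring: percent growth, with anything below 10 considered active.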 Activity calls are given as the source filed them.

Each compound was assayed on HT29 colon (assay: NCI-60 one-dose screen, 48 h (100 = growth as untreated, 0 = no growth, -100 = all killed)). Conditions: 10 µM unless noted.

SMILES	growth
C#CC(OC(=O)N(C)C)(c1ccccc1)c1ccc(F)cc1 (stereo unspecified)	116% (inactive)
CC(C)c1ccc(C(=O)Nc2sc3c(c2C#N)CCC(=O)C3)cc1	8.34% (active)
c1coc2occoc=2o1	106% (inactive)
Cc1cc(SC#N)ncn1	108% (inactive)
Cc1ccc(NCCN2CCCCC2)c2c(=O)c3ccccc3sc12	20.5% (inactive)
O=C(NCCCNC(=O)OCc1ccc2cccc(O)c2n1)OCc1ccc2cccc(O)c2n1	17% (inactive)
O=[N+]([O-])c1ccc(O)c(-c2nc3ccccc3s2)c1	96.6% (inactive)
COc1ccc(C(=O)CSc2nccc(Nc3ccc(C(=O)O)cc3)n2)cc1	104% (inactive)
C=C(C)[C@@H]1CC[C@]2(C(=O)NCCNCCNC(=O)OC(C)(C)C)CC[C@]3(C)[C@H](CC[C@@H]4[C@@]5(C)CCC(=O)C(C)(C)[C@@H]5CC[C@]43C)[C@@H]12	23.7% [100 µM] (inactive)
Cc1ccc(-c2cn(C/C=C3\C=CN(S(=O)(=O)c4ccccc4)CC3)nn2)cc1	124% (inactive)
CC1(C)CC[C@]23CC[C@]4(C)[C@H](CC[C@@H]5[C@@]6(C)C/C(=C/c7ccncc7)C(=O)C(C)(C)[C@@H]6CC[C@]54C)[C@H]2[C@H]1OC3=O	71.5% [100 µM] (inactive)
CCN(CC)CCCOc1ccc2c(c1)O/C(=C\c1cccc(OC)c1)C2=O	50.2% (inactive)
CC1Cc2c(Cl)ncnc2N(C)c2ccc(O)cc21 (stereo unspecified)	74.7% (inactive)
CSc1cccc([N+](=O)[O-])c1	90.2% (inactive)
CSc1nc(=S)c2nc(SC)n(-c3ccccc3)c2[nH]1	92.3% (inactive)
O=c1[nH]cnc2c1ccn2C1OC(CO)C(O)C1O (stereo unspecified)	65.9% (inactive)
COc1ccc(N(c2nc(-c3ccc([N+](=O)[O-])cc3)cs2)C(C)C)cc1	97.2% (inactive)
COc1cc(NN=C(c2ccc(O)cc2)c2ccc(O)cc2)c([N+](=O)[O-])cc1[N+](=O)[O-]	98.1% (inactive)
COc1ccc2nc3c(cc2c1)C(=O)CC(C(F)(F)F)C3 (stereo unspecified)	10.9% (inactive)

SMILES	growth
CCOc1ccc(S(=O)(=O)Nc2ccc3c(c2)N(S(=O)(=O)CC)CCC3)cc1	72.7% (inactive)
O=C(Nc1ccc(C(=O)/C=C/c2ccc(N3CCOCC3)cc2)cc1)Nc1ccc([N+](=O)[O-])cc1	88.6% (inactive)
C=C(C)[C@@H]1CC[C@]2(C)[C@H](CC[C@@H]3[C@@H]([C@@](C)(O)CCC=C(C)C)CC[C@]32C)[C@@]1(C)CCC(=O)N1CCN(C)CC1	-70.8% [100 µM] (active)
C=C(C)[C@@H]1CC[C@]2(COCCCN)CC[C@]3(C)[C@H](CC[C@@H]4[C@@](C)(CCCNCCCN)[C@H](C(=C)C)CC[C@]43C)[C@@H]12	-23.1% [100 µM] (active)
COc1cc2c(cc1OCCCN1CCN(CCCOc3cc4c(cc3OC)C(=O)N3C[C@H](F)C[C@H]3C=N4)CC1)N=C[C@@H]1C[C@@H](F)CN1C2=O	0.625% (active)
CC(C)c1ccc(/C=N/N=C(N)N)cc1	70.6% (inactive)
CCCCCCCCCCCCCCCCCCNC(=S)N/N=C/c1ccc(OC)c(OC)c1	99.9% (inactive)
C=C(C)[C@@H]1CC[C@]2(C)[C@H](CC[C@@H]3[C@@H]([C@@](C)(O)CCC=C(C)C)CC[C@]32C)[C@@]1(C)CCC(=O)O	2.65% [100 µM] (active)
Cc1ccc(S(=O)(=O)Oc2ccc([N+](=O)[O-])cc2[N+](=O)[O-])cc1	98.2% (inactive)
C=CCCCCOc1ccccc1-c1cnc(OCCCCC=C)n1C	18.1% (inactive)
Cc1ncc(C(=O)Nc2ccc(CN3CCN(C)CC3)c(C(F)(F)F)c2)cc1C#Cc1c(N)ncc2ccc(C#N)cc12	11.9% (inactive)
CCc1cccc(Cl)c1	92.8% (inactive)
Cc1ccc(S(=O)(=O)N/N=C2\CC3CCC2(C)C3(C)C)cc1 (stereo unspecified)	108% (inactive)
COc1ccc(C(C(=O)O)c2ccc(OC)cc2)cc1	114% (inactive)
Fc1ccc(NC(=S)c2ccccc2)cc1	109% (inactive)
c1cc2ccc3cc2cc1CNCCN1CCNCc2ccc4ccc(cc4c2)CNCCN(CCNC3)CCNCc2ccc3ccc(cc3c2)CNCC1	1.47% (active)
Cn1cc(-c2nnc(-c3ccccc3)s2)c2cc(Br)cnc21	95% (inactive)
CCOc1ccc2sc(NS(=O)(=O)c3ccc(N)cc3)nc2c1	109% (inactive)
COc1ccc2c(c1)C(C)Cc1c(Cl)ncnc1N2C (stereo unspecified)	-3.53% (active)

These compounds were tested on SNB-75 CNS in the same assay as above. Conditions: 10 µM unless noted.

SMILES	growth
C#CC(OC(=O)N(C)C)(c1ccccc1)c1ccc(F)cc1 (stereo unspecified)	93% (inactive)
CC(C)c1ccc(C(=O)Nc2sc3c(c2C#N)CCC(=O)C3)cc1	-42.1% (active)
c1coc2occoc=2o1	97.4% (inactive)
Cc1cc(SC#N)ncn1	86.7% (inactive)
Cc1ccc(NCCN2CCCCC2)c2c(=O)c3ccccc3sc12	38.7% (inactive)
O=C(NCCCNC(=O)OCc1ccc2cccc(O)c2n1)OCc1ccc2cccc(O)c2n1	28.4% (inactive)
O=[N+]([O-])c1ccc(O)c(-c2nc3ccccc3s2)c1	86.9% (inactive)
COc1ccc(C(=O)CSc2nccc(Nc3ccc(C(=O)O)cc3)n2)cc1	102% (inactive)
C=C(C)[C@@H]1CC[C@]2(C(=O)NCCNCCNC(=O)OC(C)(C)C)CC[C@]3(C)[C@H](CC[C@@H]4[C@@]5(C)CCC(=O)C(C)(C)[C@@H]5CC[C@]43C)[C@@H]12	23.9% [100 µM] (inactive)
Cc1ccc(-c2cn(C/C=C3\C=CN(S(=O)(=O)c4ccccc4)CC3)nn2)cc1	82.1% (inactive)
CC1(C)CC[C@]23CC[C@]4(C)[C@H](CC[C@@H]5[C@@]6(C)C/C(=C/c7ccncc7)C(=O)C(C)(C)[C@@H]6CC[C@]54C)[C@H]2[C@H]1OC3=O	-49.9% [100 µM] (active)
CCN(CC)CCCOc1ccc2c(c1)O/C(=C\c1cccc(OC)c1)C2=O	71.8% (inactive)
CC1Cc2c(Cl)ncnc2N(C)c2ccc(O)cc21 (stereo unspecified)	85% (inactive)
CSc1cccc([N+](=O)[O-])c1	115% (inactive)
CSc1nc(=S)c2nc(SC)n(-c3ccccc3)c2[nH]1	94.8% (inactive)
O=c1[nH]cnc2c1ccn2C1OC(CO)C(O)C1O (stereo unspecified)	74.6% (inactive)
COc1ccc(N(c2nc(-c3ccc([N+](=O)[O-])cc3)cs2)C(C)C)cc1	103% (inactive)
COc1cc(NN=C(c2ccc(O)cc2)c2ccc(O)cc2)c([N+](=O)[O-])cc1[N+](=O)[O-]	98.4% (inactive)
COc1ccc2nc3c(cc2c1)C(=O)CC(C(F)(F)F)C3 (stereo unspecified)	7.87% (active)

SMILES	growth
CCOc1ccc(S(=O)(=O)Nc2ccc3c(c2)N(S(=O)(=O)CC)CCC3)cc1	64.8% (inactive)
O=C(Nc1ccc(C(=O)/C=C/c2ccc(N3CCOCC3)cc2)cc1)Nc1ccc([N+](=O)[O-])cc1	94.7% (inactive)
C=C(C)[C@@H]1CC[C@]2(C)[C@H](CC[C@@H]3[C@@H]([C@@](C)(O)CCC=C(C)C)CC[C@]32C)[C@@]1(C)CCC(=O)N1CCN(C)CC1	-92.5% [100 µM] (active)
C=C(C)[C@@H]1CC[C@]2(COCCCN)CC[C@]3(C)[C@H](CC[C@@H]4[C@@](C)(CCCNCCCN)[C@H](C(=C)C)CC[C@]43C)[C@@H]12	-74.1% [100 µM] (active)
COc1cc2c(cc1OCCCN1CCN(CCCOc3cc4c(cc3OC)C(=O)N3C[C@H](F)C[C@H]3C=N4)CC1)N=C[C@@H]1C[C@@H](F)CN1C2=O	-72.3% (active)
CC(C)c1ccc(/C=N/N=C(N)N)cc1	76.9% (inactive)
CCCCCCCCCCCCCCCCCCNC(=S)N/N=C/c1ccc(OC)c(OC)c1	88.2% (inactive)
C=C(C)[C@@H]1CC[C@]2(C)[C@H](CC[C@@H]3[C@@H]([C@@](C)(O)CCC=C(C)C)CC[C@]32C)[C@@]1(C)CCC(=O)O	-37.5% [100 µM] (active)
Cc1ccc(S(=O)(=O)Oc2ccc([N+](=O)[O-])cc2[N+](=O)[O-])cc1	98.9% (inactive)
C=CCCCCOc1ccccc1-c1cnc(OCCCCC=C)n1C	81.9% (inactive)
Cc1ncc(C(=O)Nc2ccc(CN3CCN(C)CC3)c(C(F)(F)F)c2)cc1C#Cc1c(N)ncc2ccc(C#N)cc12	56.4% (inactive)
CCc1cccc(Cl)c1	91% (inactive)
Cc1ccc(S(=O)(=O)N/N=C2\CC3CCC2(C)C3(C)C)cc1 (stereo unspecified)	81.8% (inactive)
COc1ccc(C(C(=O)O)c2ccc(OC)cc2)cc1	72.2% (inactive)
Fc1ccc(NC(=S)c2ccccc2)cc1	99.7% (inactive)
c1cc2ccc3cc2cc1CNCCN1CCNCc2ccc4ccc(cc4c2)CNCCN(CCNC3)CCNCc2ccc3ccc(cc3c2)CNCC1	-12.6% (active)
Cn1cc(-c2nnc(-c3ccccc3)s2)c2cc(Br)cnc21	29.9% (inactive)
CCOc1ccc2sc(NS(=O)(=O)c3ccc(N)cc3)nc2c1	98.2% (inactive)
COc1ccc2c(c1)C(C)Cc1c(Cl)ncnc1N2C (stereo unspecified)	2.7% (active)
